Assay results: PubChem BioAssay (EPA / NIEHS)
Several values for one entry are separate records, joined by “and”; a condition that tells them apart may be missing. Equal values may be shown once. More than one record can exist for a structure, and the calls need not agree. Activity calls are given as the source filed them. How the source made its calls: active means hit-call score of the fitted dose curve at least 0.9, where 1 is the maximum; inactive means score below 0.9.

Columns and labels:
[1] = read-out: Interleukin-8 (IL8), CXCL8 (gene 3576); assay: BSK_CASM3C_IL8: BioMAP Diversity Plus: CASM3C Assay for Interleukin-8 (IL8) Biomarker Activity (AID 2283042); conditions: primary human coronary artery smooth muscle cells; actives raise or lower the signal;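 further: IL-8 protein level quantified by ELISA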
[2] = read-out: Human Leukocyte Antigen - DR isotype (HLADR), HLA-DRA (gene 3122); assay: BSK_CASM3C_HLADR: BioMAP Diversity Plus: CASM3C Assay for Human Leukocyte Antigen - DR isotype (HLADR) Biomarker Activity (AID 2283043); conditions: primary human coronary artery smooth muscle cells; actives raise or lower the signal;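 further: cell-surface HLA-DR protein level quantified by ELISA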
[3] = read-out: Macrophage colony-stimulating factor (MCSF), CSF1 (gene 1435); assay: BSK_CASM3C_MCSF: BioMAP Diversity Plus: CASM3C Assay for Macrophage colony-stimulating factor (MCSF) Biomarker Activity (AID 2283044); conditions: primary human coronary artery smooth muscle cells; actives raise or lower the signal;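 further: M-CSF protein amount quantified by ELISA after 24 h exposure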
[4] = read-out: Low-density lipoprotein receptor (LDLR), LDLR (gene 3949); assay: BSK_CASM3C_LDLR: BioMAP Diversity Plus: CASM3C Assay for Low-density lipoprotein receptor (LDLR) Biomarker Activity (AID 2283045); conditions: primary human coronary artery smooth muscle cells; actives raise or lower the signal;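 further: LDLR protein level on the cell surface quantified by ELISA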
[5] = read-out: Monocyte Chemoattractant Protein-1 (MCP1), CCL2 (gene 6347); assay: BSK_CASM3C_MCP1: BioMAP Diversity Plus: CASM3C Assay for Monocyte Chemoattractant Protein-1 (MCP1) Biomarker Activity (AID 2283046); conditions: primary human coronary artery smooth muscle cells; actives raise or lower the signal;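 further: MCP-1 level quantified by ELISA 24 h after dosing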
[6] = BSK_CASM3C_Proliferation: Cell Proliferation Assessment in the BioMAP Diversity Plus: CASM3C Assay (AID 2283047); conditions: primary human coronary artery smooth muscle cells;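 further: sulforhodamine B total protein stain as relative cell number at 560 nm; sub-confluent cells exposed 48 h before staining; fitted both ways against DMSO so gain or loss of cell number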
[7] = read-out: Monokine induced gamma interferon (MIG), CXCL9 (gene 4283); assay: BSK_CASM3C_MIG: BioMAP Diversity Plus: CASM3C Assay for Monokine induced gamma interferon (MIG) Biomarker Activity (AID 2283048); conditions: primary human coronary artery smooth muscle cells; actives raise or lower the signal;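 further: MIG protein level measured by ELISA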
[8] = read-out: serum amyloid A (SAA), SAA1 (gene 6288); assay: BSK_CASM3C_SAA: BioMAP Diversity Plus: CASM3C Assay for serum amyloid A (SAA) Biomarker Activity (AID 2283049); conditions: primary human coronary artery smooth muscle cells; actives raise or lower the signal;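 further: SAA protein level quantified by ELISA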
[9] = BSK_CASM3C_SRB: Viability Assessment in the BioMAP Diversity Plus: CASM3C Assay (AID 2283050); conditions: primary human coronary artery smooth muscle cells;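 further: total protein by SRB staining as cytotoxicity measure in parallel cultures; cells exposed to compound for 24 h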
[10] = read-out: Thrombomodulin, THBD (gene 7056); assay: BSK_CASM3C_Thrombomodulin: BioMAP Diversity Plus: CASM3C Assay for Thrombomodulin Biomarker Activity (AID 2283051); conditions: primary human coronary artery smooth muscle cells; actives raise or lower the signal;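 further: thrombomodulin protein level measured by ELISA 24 h after dosing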

Measured: AC50

CN(CCO)S(=O)(=O)C(F)(F)C(F)(F)C(F)(F)C(F)(F)C(F)(F)C(F)(F)C(F)(F)C(F)(F)F
active: [7] 0.0293 µM
inactive: [1] | [2] | [3] | [4] | [5] | [6] | [7] | [8] | [9] | [10]

CCCCCCCCCCCCCCCCCC[N+](C)(C)Cc1ccccc1
active: [1] 12.6 µM | [2] 3.45 µM | [3] 5.5 µM | [4] 6.53 µM | [5] 5.29 µM | [6] 2.74 µM | [7] 15.4 µM | [8] 2.72 µM | [9] 2.75 µM | [10] 2.56 µM

NC(=NCCCCCCN=C(N)/N=C(\N)Nc1ccc(Cl)cc1)/N=C(\N)Nc1ccc(Cl)cc1
active: [1] 9.32 µM | [2] 6.06 µM | [3] 7.55 µM | [4] 5.55 µM | [6] 4.91 µM | [7] 13.2 µM | [8] 5.67 µM | [9] 4.9 µM | [10] 4.64 µM

C=CC(=O)OCCC(F)(F)C(F)(F)C(F)(F)C(F)(F)C(F)(F)C(F)(F)C(F)(F)C(F)(F)F
inactive: all assays above

O=C1OC2(c3ccccc31)c1cc(I)c(O)c(I)c1Oc1c2cc(I)c(O)c1I
active: [3] 3.7 µM | [5] 6.12 µM | [10] 2.38 µM
inactive: all other assays above

Clc1ccc(Nc2nnc(Cc3ccncc3)c3ccccc23)cc1
active: [6] 3.48 µM | [8] 0.507 µM
not listed: [7]
inactive: all other assays above

Oc1cc2ccccc2cc1O
inactive: all assays above

O=C(O)CCC(F)(F)C(F)(F)C(F)(F)C(F)(F)C(F)(F)F
inactive: all assays above

O=C(O)CCC(F)(F)C(F)(F)C(F)(F)C(F)(F)C(F)(F)C(F)(F)F
inactive: all assays above

CC(C)(C)c1ccc(O)c(O)c1
active: [10] 20 µM
not listed: [1] | [6]
inactive: all other assays above

Cc1[nH]nc2c1N=C(c1ccccc1Cl)c1cc([N+](=O)[O-])ccc1N2
active: [2] 8.7 µM | [3] 0.581 µM | [6] 0.807 µM | [7] 7.47 µM | [8] 0.641 µM
inactive: all other assays above

O=C(CC(=O)C(F)(F)C(F)(F)C(F)(F)F)c1cccs1
inactive: [1] | [10]
active: [2] 47.3 µM and 50.5 µM | [3] 45.2 µM and 48.9 µM | [4] 40.2 µM and 32.8 µM | [5] 45.5 µM and 45.9 µM | [6] 30 µM and 24.6 µM | [7] 42 µM and 50.2 µM | [8] 41.2 µM and 43.4 µM | [9] 45.6 µM and 44.6 µM | [10] 54.4 µM

OCCN1CN(CCO)CN(CCO)C1
active: [3] 5 µM | [4] 0.17 µM | [9] 20 µM
inactive: all other assays above

C[C@]12CC[C@@H]3c4ccc(O)cc4CC[C@H]3[C@@H]1C[C@@H](O)[C@@H]2O
active: [3] 8.12 µM
inactive: all other assays above

CCCCCCCCCCCCOS(=O)(=O)O
not listed: [5] | [8]
inactive: all other assays above
